Measured values: publication PMC7862700, “An all-to-all approach to the identification of sequence-specific readers for epigenetic DNA modifications on cytosine”

Tests used:
Test in all cases: DAPPL (digital affinity profiling via proximity ligation, sequencing); 10 mM Tris-HCl pH 7.5, 50 mM NaCl, 1 mM DTT, 4% glycerol, room temperature, 30 min; GST-TFs on glutathione beads, 16-mer random dsDNA library, 0.1% formaldehyde crosslink after washing; high values mean tight binding
[1] = biological target: T1, FLI1 (Homo sapiens, UniProt Q01543 1-452); conditions: protein: recombinant; tags: N-terminal GST; dsDNA, one strand shown
T1 sequence: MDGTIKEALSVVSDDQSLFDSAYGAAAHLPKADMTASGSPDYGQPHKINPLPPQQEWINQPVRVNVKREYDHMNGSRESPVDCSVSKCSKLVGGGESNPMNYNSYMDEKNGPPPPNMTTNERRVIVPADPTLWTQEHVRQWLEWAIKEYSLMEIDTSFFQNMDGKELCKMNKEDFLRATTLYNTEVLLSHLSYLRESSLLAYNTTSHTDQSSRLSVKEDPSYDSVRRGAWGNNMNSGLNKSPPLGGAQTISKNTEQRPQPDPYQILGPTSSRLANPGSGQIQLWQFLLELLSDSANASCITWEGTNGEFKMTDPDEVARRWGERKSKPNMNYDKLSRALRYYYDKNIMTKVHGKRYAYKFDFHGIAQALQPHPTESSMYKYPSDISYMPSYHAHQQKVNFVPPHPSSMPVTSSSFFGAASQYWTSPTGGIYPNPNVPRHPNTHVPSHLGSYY
Outline: (§1)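 Human transcription factors carrying a GST fusion were produced in yeast, bound to glutathione beads, tagged with DNA barcodes and pooled together with a tag-only sample. Each pool was held with 200 nmole of a random double-stranded 16-mer DNA library in Tris/NaCl/DTT/glycerol buffer for 30 min at room temperature, then washed, crosslinked in 0.1% formaldehyde, proximity-ligated with BsaI/T4 ligase (1 h, 37 °C), PCR-amplified and sequenced on an Illumina NextSeq500. Binding signal is the read frequency of each hexamer for a given factor divided by its frequency in the tag-only sample.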

[2] = biological target: T2, ELK1 (Homo sapiens, UniProt P19419 1-428); conditions: protein: recombinant; tags: N-terminal GST; dsDNA, one strand shown
T2 sequence: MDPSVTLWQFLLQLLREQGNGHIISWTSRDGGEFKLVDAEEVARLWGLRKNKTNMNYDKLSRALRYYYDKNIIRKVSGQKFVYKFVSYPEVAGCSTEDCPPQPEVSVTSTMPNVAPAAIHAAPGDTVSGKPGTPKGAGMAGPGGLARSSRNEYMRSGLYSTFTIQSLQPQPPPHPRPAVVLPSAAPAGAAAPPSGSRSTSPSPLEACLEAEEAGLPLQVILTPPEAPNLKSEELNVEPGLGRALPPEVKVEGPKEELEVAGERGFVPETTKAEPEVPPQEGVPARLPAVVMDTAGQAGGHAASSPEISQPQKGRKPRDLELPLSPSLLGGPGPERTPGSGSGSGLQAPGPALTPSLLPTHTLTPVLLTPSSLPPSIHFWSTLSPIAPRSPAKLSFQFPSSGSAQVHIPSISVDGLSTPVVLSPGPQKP
Outline: as §1

[3] = biological target: T3, ERG (Homo sapiens, UniProt P11308 1-479); conditions: protein: recombinant; tags: N-terminal GST; dsDNA, one strand shown
T3 sequence: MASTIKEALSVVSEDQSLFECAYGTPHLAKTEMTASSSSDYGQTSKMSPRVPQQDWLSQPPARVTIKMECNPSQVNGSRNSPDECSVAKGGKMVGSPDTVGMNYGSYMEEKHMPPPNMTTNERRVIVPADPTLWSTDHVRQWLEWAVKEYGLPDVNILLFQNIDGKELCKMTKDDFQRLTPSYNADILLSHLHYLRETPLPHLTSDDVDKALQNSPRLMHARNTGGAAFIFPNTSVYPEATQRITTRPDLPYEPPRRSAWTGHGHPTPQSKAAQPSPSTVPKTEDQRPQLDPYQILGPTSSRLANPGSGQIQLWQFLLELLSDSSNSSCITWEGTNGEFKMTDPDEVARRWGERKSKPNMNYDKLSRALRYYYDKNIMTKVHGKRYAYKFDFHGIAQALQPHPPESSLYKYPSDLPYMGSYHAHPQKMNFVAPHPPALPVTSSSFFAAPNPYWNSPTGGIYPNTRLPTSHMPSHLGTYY
Outline: as §1

[4] = biological target: T4, EHF (Homo sapiens, UniProt Q9NZC4 1-300); conditions: protein: recombinant; tags: N-terminal GST; dsDNA, one strand shown
T4 sequence: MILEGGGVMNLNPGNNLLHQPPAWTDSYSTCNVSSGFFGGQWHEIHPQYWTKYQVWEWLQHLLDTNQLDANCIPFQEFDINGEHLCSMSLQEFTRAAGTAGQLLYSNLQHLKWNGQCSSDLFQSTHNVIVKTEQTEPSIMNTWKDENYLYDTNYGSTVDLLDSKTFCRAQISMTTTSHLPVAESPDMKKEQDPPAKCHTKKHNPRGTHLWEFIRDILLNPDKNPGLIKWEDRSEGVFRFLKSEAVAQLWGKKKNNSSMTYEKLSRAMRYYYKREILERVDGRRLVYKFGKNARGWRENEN
Outline: as §1

[5] = biological target: SPI1 (Homo sapiens, UniProt P17947 1-270); conditions: protein: recombinant; tags: N-terminal GST; dsDNA, one strand shown
Outline: as §1

[6] = biological target: T5, ELK3 (Homo sapiens, UniProt P41970 1-407); conditions: protein: recombinant; tags: N-terminal GST; dsDNA, one strand shown
T5 sequence: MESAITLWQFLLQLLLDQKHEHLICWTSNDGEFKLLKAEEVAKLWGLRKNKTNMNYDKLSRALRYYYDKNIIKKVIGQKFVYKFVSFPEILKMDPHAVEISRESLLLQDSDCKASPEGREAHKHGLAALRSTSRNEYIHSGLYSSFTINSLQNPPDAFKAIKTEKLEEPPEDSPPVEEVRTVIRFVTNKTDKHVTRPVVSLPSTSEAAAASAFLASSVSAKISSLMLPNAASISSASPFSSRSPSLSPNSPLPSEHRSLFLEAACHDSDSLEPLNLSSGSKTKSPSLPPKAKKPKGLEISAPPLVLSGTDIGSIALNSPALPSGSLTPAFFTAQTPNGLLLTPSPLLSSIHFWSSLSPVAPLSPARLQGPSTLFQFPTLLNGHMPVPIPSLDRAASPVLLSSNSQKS
Outline: as §1

[7] = biological target: T6, FEV (Homo sapiens, UniProt Q99581 1-238); conditions: protein: recombinant; tags: N-terminal GST; dsDNA, one strand shown
T6 sequence: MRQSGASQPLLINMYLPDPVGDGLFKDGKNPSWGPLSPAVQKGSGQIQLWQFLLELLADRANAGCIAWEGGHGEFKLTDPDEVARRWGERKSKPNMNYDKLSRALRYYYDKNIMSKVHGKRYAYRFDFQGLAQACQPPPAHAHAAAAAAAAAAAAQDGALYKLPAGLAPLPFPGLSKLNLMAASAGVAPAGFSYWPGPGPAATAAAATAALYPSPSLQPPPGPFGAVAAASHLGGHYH
Outline: as §1

[8] = biological target: ETV5 (Homo sapiens, UniProt P41161 1-510); conditions: protein: recombinant; tags: N-terminal GST; dsDNA, one strand shown
Outline: as §1

[9] = biological target: HSF1 (Homo sapiens, UniProt Q00613 1-529); conditions: protein: recombinant; tags: N-terminal GST; chain copies: 3; dsDNA, one strand shown
Outline: as §1

[10] = biological target: T7, SPIC (Homo sapiens, UniProt Q8N5J4 1-248); conditions: protein: recombinant; tags: N-terminal GST; dsDNA, one strand shown
T7 sequence: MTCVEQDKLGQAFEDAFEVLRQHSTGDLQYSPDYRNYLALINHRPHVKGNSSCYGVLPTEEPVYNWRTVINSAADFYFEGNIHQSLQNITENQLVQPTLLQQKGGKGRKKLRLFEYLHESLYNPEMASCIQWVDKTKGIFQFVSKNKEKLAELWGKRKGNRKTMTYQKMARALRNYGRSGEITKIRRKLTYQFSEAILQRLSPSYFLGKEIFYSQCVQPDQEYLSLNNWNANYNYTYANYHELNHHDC
Outline: as §1

[11] = biological target: ELF4 (Homo sapiens, UniProt Q99607 1-663); conditions: protein: recombinant; tags: N-terminal GST; dsDNA, one strand shown
Outline: as §1

[12] = biological target: T8, ELK4 (Homo sapiens, UniProt P28324-2 1-405); conditions: protein: recombinant; tags: N-terminal GST; dsDNA, one strand shown
T8 sequence: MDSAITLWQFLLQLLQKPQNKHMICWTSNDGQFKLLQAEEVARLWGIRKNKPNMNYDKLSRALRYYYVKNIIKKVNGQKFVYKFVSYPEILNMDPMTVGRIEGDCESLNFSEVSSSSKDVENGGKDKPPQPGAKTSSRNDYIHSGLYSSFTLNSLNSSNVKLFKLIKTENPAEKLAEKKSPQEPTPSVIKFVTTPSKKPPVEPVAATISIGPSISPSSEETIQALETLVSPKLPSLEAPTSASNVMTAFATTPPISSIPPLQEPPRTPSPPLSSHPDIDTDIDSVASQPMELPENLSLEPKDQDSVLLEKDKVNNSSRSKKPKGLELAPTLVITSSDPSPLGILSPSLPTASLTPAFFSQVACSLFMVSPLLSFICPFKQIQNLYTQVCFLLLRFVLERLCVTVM
Outline: as §1

[13] = biological target: T9, ETV2 (Homo sapiens, UniProt O00321 1-342); conditions: protein: recombinant; tags: N-terminal GST; dsDNA, one strand shown
T9 sequence: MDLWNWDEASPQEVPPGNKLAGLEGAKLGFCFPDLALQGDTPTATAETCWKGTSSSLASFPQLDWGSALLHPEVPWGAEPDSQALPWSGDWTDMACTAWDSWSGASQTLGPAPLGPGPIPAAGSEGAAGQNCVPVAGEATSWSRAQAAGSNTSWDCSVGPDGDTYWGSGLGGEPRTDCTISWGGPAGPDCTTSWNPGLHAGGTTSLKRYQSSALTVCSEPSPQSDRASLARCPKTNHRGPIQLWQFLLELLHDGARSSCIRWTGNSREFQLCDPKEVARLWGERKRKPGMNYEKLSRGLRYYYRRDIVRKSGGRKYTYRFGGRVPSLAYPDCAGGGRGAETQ
Outline: as §1

[14] = biological target: CRX (Homo sapiens, UniProt O43186 1-299); conditions: protein: recombinant; tags: N-terminal GST; dsDNA, one strand shown
Outline: as §1

[15] = biological target: ETV1 (Homo sapiens, UniProt P50549 1-477); conditions: protein: recombinant; tags: N-terminal GST; dsDNA, one strand shown
Outline: as §1

Chain of ETV5 (P41161 whole entry): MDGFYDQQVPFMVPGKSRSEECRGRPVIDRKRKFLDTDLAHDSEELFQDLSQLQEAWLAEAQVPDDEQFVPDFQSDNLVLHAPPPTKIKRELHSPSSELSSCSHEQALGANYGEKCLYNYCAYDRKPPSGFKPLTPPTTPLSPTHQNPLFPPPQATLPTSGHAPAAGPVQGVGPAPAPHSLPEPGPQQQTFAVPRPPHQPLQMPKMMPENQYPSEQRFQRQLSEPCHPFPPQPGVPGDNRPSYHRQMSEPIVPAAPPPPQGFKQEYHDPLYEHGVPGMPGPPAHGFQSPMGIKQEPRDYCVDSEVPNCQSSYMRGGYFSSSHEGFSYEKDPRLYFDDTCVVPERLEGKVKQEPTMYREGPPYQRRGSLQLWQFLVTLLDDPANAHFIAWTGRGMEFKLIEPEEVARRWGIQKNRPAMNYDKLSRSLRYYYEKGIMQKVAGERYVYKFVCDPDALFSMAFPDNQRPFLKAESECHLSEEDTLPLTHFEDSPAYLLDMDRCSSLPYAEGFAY
Chain of ETV1 (P50549 whole entry): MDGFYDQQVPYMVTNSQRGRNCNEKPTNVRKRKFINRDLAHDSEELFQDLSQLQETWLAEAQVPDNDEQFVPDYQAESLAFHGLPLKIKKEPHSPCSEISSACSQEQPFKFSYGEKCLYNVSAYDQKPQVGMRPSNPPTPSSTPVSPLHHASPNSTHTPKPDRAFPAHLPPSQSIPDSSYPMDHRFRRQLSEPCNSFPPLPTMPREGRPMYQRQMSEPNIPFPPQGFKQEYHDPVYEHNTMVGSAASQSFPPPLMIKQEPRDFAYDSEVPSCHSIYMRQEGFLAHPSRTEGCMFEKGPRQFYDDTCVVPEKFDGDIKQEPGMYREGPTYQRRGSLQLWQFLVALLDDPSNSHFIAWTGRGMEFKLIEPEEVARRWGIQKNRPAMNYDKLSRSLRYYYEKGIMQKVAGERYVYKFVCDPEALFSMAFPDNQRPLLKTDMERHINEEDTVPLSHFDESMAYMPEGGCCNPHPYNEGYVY
Chain of HSF1 (Q00613 whole entry): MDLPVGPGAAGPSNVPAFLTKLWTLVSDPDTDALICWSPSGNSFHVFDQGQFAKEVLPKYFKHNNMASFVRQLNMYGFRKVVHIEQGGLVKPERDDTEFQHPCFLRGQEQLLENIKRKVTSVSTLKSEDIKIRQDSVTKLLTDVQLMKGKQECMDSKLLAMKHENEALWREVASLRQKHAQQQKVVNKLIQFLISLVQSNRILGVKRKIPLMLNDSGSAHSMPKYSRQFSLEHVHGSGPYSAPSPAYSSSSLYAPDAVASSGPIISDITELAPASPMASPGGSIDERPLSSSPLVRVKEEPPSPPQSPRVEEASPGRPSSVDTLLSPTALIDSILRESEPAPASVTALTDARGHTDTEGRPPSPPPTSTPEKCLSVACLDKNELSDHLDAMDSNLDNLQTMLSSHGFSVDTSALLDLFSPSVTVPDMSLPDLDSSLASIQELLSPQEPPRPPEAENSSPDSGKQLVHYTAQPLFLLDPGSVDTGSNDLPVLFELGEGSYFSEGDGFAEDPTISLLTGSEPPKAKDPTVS
Chain of CRX (O43186 whole entry): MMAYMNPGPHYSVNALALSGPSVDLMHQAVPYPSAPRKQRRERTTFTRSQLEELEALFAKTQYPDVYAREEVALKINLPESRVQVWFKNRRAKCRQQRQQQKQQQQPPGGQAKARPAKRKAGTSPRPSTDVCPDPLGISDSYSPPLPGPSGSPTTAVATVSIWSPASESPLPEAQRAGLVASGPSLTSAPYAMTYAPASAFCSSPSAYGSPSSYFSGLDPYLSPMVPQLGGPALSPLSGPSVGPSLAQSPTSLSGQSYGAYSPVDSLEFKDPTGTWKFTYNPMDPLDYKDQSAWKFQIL
Chain of ELF4 (Q99607 whole entry): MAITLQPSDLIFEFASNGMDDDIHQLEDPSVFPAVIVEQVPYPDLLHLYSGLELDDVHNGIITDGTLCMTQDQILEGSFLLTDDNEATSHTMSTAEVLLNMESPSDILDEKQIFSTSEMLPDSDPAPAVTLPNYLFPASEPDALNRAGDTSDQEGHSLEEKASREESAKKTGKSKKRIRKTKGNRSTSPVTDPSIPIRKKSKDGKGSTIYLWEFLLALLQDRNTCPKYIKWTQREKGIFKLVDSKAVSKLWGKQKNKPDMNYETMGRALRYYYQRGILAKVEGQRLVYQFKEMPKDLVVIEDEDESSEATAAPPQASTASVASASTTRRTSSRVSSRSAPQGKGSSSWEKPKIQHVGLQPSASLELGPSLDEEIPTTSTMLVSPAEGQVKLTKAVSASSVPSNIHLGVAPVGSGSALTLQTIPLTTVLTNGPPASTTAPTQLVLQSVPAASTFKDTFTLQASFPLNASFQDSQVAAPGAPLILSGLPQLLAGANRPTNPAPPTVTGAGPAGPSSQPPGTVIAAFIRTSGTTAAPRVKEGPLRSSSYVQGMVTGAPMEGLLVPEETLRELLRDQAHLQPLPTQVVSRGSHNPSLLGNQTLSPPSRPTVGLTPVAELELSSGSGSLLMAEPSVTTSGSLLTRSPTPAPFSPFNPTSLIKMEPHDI

Sequence: TATTAG
- binding signal [1]: 1.05 fold enrichment (6-mer frequency, TF over GST control)
- binding signal [2]: 1.03 fold enrichment (6-mer frequency, TF over GST control)
- binding signal [3]: 1.07 fold enrichment (6-mer frequency, TF over GST control)
- binding signal [4]: 1.02 fold enrichment (6-mer frequency, TF over GST control)
- binding signal [5]: 1.09 fold enrichment (6-mer frequency, TF over GST control)
- binding signal [6]: 1.18 fold enrichment (6-mer frequency, TF over GST control)
- binding signal [7]: 1.02 fold enrichment (6-mer frequency, TF over GST control)
- binding signal [8]: 1.04 fold enrichment (6-mer frequency, TF over GST control)
- binding signal [9]: 1.42 fold enrichment (6-mer frequency, TF over GST control)
- binding signal [10]: 1.13 fold enrichment (6-mer frequency, TF over GST control)
- binding signal [11]: 1.05 fold enrichment (6-mer frequency, TF over GST control)
- binding signal [12]: 1.04 fold enrichment (6-mer frequency, TF over GST control)
- binding signal [13]: 1.23 fold enrichment (6-mer frequency, TF over GST control)
- binding signal [14]: 1.94 fold enrichment (6-mer frequency, TF over GST control)
- binding signal [15]: 1.12 fold enrichment (6-mer frequency, TF over GST control)
